Where “and” joins values, the source holds several entries; their conditions need not be identical. Equal values may be shown once. About 2,000 (36%) of roughly 5,500 compounds were called active. Not shown: some 18% with an inconclusive outcome. Cut-off read from the data, not from the text of the source: active = normalized growth mostly below about 0.91 (no sharp cut-off); inconclusive = no clear call, values can overlap the other calls; inactive = mostly above about 0.92. The list shows a part of the results.
Test: chemical genetic growth profiling, strain panel (AID 1159580);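 note: tested at 20 µM; growth read once vehicle control cultures reached saturation at 30 °C; 1 = growth at the plate median or of vehicle wells; lower values mean less growth of the strain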
Conditions: S. cerevisiae deletion strains, growth OD

Measured: normalized growth

C[C@@H](CO)NC(=O)C1C=C2c3cccc4[nH]cc(c34)C[C@H]2N(C)C1 (stereo partly specified)
inactive: locus YAL013W, strain DEP1, stronger effect = lower value 1.02 | locus YAL021C, strain ccr4, stronger effect = lower value 1.01 | locus YAL026C, strain drs2, stronger effect = lower value 0.989 | locus YAL030W, strain snc1, stronger effect = lower value 1.03 | locus YBL061C, strain skt5, stronger effect = lower value 1.02 | locus YBR009C, strain hhf1, stronger effect = lower value 0.979 | locus YBR021W, strain FUR4, stronger effect = lower value 0.963 | locus YBR023C, strain chs3, stronger effect = lower value 1.01 | locus YBR171W, strain sec66, stronger effect = lower value 1.02 | locus YBR229C, strain ROT2, stronger effect = lower value 0.997 | locus YBR231C, strain swc5, stronger effect = lower value 1.02 | locus YBR279W, strain paf1, stronger effect = lower value 1 | locus YCL011C, strain gbp2, stronger effect = lower value 0.991 | locus YCL016C, strain dcc1, stronger effect = lower value 0.955 | locus YCL029C, strain bik1, stronger effect = lower value 0.986 | locus YCL069W, strain vba3, stronger effect = lower value 1.01 | locus YCR088W, strain abp1, stronger effect = lower value 1.01 | locus YDL005C, strain med2, stronger effect = lower value 1.02 | locus YDL035C, strain GPR1, stronger effect = lower value 1.03 | locus YDL040C, strain nat1, stronger effect = lower value 1.01 | locus YDL074C, strain BRE1, stronger effect = lower value 1.08 | locus YDL101C, strain DUN1, stronger effect = lower value 0.996 | locus YDL134C, strain PPH21, stronger effect = lower value 0.995 | locus YDL185W, strain tfp1, stronger effect = lower value 0.983 | locus YDL192W, strain arf1, stronger effect = lower value 0.994 | locus YDR001C, strain nth1, stronger effect = lower value 1 | locus YDR069C, strain doa4, stronger effect = lower value 1.04 | locus YDR101C, strain arx1, stronger effect = lower value 0.997 | locus YDR137W, strain rgp1, stronger effect = lower value 0.984 | locus YDR150W, strain NUM1, stronger effect = lower value 0.987 | locus YDR159W, strain sac3, stronger effect = lower value 0.937 | locus YDR162C, strain NBP2, stronger effect = lower value 1.02 | locus YDR195W, strain ref2 1.01 | locus YDR297W, strain sur2, stronger effect = lower value 1.03 | locus YDR318W, strain mcm21, stronger effect = lower value 0.994 | locus YDR334W, strain swr1, stronger effect = lower value 1 | locus YDR335W, strain msn5, stronger effect = lower value 1.01 | locus YDR388W, stronger effect = lower value 0.998 | locus YDR392W, strain spt3, stronger effect = lower value 0.942 | locus YDR502C, strain sam2, stronger effect = lower value 0.996 | locus YEL003W, strain gim4, stronger effect = lower value 1.03 | locus YEL037C, strain rad23, stronger effect = lower value 1.01 | locus YEL061C, strain CIN8 (second series), stronger effect = lower value 1 | locus YEL061C, strain CIN8, stronger effect = lower value 1.01 | locus YER015W, strain faa2, stronger effect = lower value 1.01 | locus YER016W, strain bim1, stronger effect = lower value 0.994 | locus YER110C, stronger effect = lower value 0.99 | locus YER111C, strain swi4, stronger effect = lower value 1 | locus YER155C, strain BEM2 (second series), stronger effect = lower value 1.08 | locus YER155C, strain BEM2, stronger effect = lower value 1 | locus YER167W, strain BCK2, stronger effect = lower value 0.99 | locus YFR010W, strain ubp6, stronger effect = lower value 1.01 | locus YGL078C, strain dbp3, stronger effect = lower value 0.995 | locus YGL086W, strain mad1, stronger effect = lower value 0.987 | locus YGL167C, strain pmr1, stronger effect = lower value 1.03 | locus YGL173C, strain kem1, stronger effect = lower value 1.04 | locus YGL227W, strain vid30, stronger effect = lower value 1.01 | locus YGL240W, strain doc1, stronger effect = lower value 1.04 | locus YGL248W, strain PDE1, stronger effect = lower value 0.993 | locus YGL253W, strain hxk2, stronger effect = lower value 0.985 | locus YGR078C, strain PAC10, stronger effect = lower value 1.03 | locus YGR135W, strain pre9, stronger effect = lower value 1.01 | locus YGR229C, strain SMI1, stronger effect = lower value 1.06 | locus YGR252W, strain gcn5, stronger effect = lower value 0.977 | locus YHR013C, strain ard1, stronger effect = lower value 1 | locus YHR027C, strain rpn1, stronger effect = lower value 1.01 | locus YHR030C, strain SLT2, stronger effect = lower value 0.991 and 1.04 | locus YHR079C, strain IRE1 (second series), stronger effect = lower value 0.991 | locus YHR079C, strain IRE1, stronger effect = lower value 1.04 | locus YHR094C, strain hxt1, stronger effect = lower value 0.991 | locus YHR129C, strain ARP1, stronger effect = lower value 0.999 | locus YHR142W, strain chs7, stronger effect = lower value 0.99 | locus YHR200W, strain rpn10, stronger effect = lower value 0.988 | locus YIL066C, strain RNR3, stronger effect = lower value 1 | locus YIL073C, strain SPO22, stronger effect = lower value 0.949 | locus YIL125W, strain kgd1, stronger effect = lower value 0.99 | locus YIR030C, strain dcg1, stronger effect = lower value 0.994 | locus YJL092W, strain hpr5, stronger effect = lower value 1.03 | locus YJL095W, strain BCK1 (second series), stronger effect = lower value 1.03 | locus YJL095W, strain BCK1, stronger effect = lower value 1.05 and 1.04 | locus YJL115W, strain asf1, stronger effect = lower value 1.01 | locus YJL129C, strain trk1, stronger effect = lower value 1.02 | locus YJL134W, strain LCB3, stronger effect = lower value 0.997 | locus YJL154C, strain vps35, stronger effect = lower value 1.01 | locus YJL164C, strain tpk1, stronger effect = lower value 0.989 | locus YJL166W, strain qcr8, stronger effect = lower value 1.03 | locus YJL168C, strain set2, stronger effect = lower value 0.998 | locus YJL187C, strain SWE1 (second series), stronger effect = lower value 1 | locus YJL187C, strain SWE1, stronger effect = lower value 1.02 | locus YJR043C, strain POL32, stronger effect = lower value 0.995 | locus YJR066W, strain TOR1, stronger effect = lower value 1.01
